Changes are numbered by the printed parent chain.
What was measured:
Assay in all cases: HT-SELEX; high values mean tight binding
Conditions in all cases: protein: recombinant; vector His6-GST; dsDNA, one strand shown
SALL4 ZFC4 WT (HT-SELEX) = target: T1, SALL4 ZFC4 WT (HT-SELEX) (Mus musculus, UniProt Q8BX22 870-940)
T1 sequence: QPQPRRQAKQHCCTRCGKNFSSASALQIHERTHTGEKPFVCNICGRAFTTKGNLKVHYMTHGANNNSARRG
How it was run: (§1)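 Residues 870–940 of mouse SALL4, forming zinc finger cluster 4, were expressed recombinantly, purified, and 1 µg was incubated with library DNA (1.5 µg first cycle, 200 ng later) in 100 µl of 10 mM Tris–HCl pH 7.5, 50 mM NaCl, poly(dI-dC) and DTT for 10 min at room temperature. Washed Ni2+ bead-captured complexes were PCR-amplified and reselected for up to 6 cycles in triplicate, and the products were sequenced on MiSeq and scanned for 6-mers. Binding signal is the fold change in each canonical k-mer's read fraction compared with the initial random library.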

[1] = target: T2, SALL4 ZFC4 R900W (HT-SELEX) (Mus musculus, UniProt Q8BX22 870-940, R900W)
T2 sequence: T1 sequence with R31W
How it was run: as §1

[2] = target: T3, SALL4 ZFC4 G921D (HT-SELEX) (Mus musculus, UniProt Q8BX22 870-940, G921D)
T3 sequence: T1 sequence with G52D
How it was run: as §1

Row | Sequence | binding signal (SALL4 ZFC4 WT (HT-SELEX)) | binding signal [1] | binding signal [2]
1 | ACAAGG | 0.796 ± 0.0489 fold-change vs cycle 0 | 0.976 ± 0.041 fold-change vs cycle 0 | 0.945 ± 0.0282 fold-change vs cycle 0
2 | ACAACA | 1.16 ± 0.0181 fold-change vs cycle 0 | 1.28 ± 0.0315 fold-change vs cycle 0 | 1.25 ± 0.0467 fold-change vs cycle 0
3 | GCAGGA | 0.338 ± 0.0276 fold-change vs cycle 0 | 0.413 ± 0.0223 fold-change vs cycle 0 | 0.489 ± 0.0596 fold-change vs cycle 0
4 | CCACTC | 0.468 ± 0.0131 fold-change vs cycle 0 | 0.5154 ± 0.00212 fold-change vs cycle 0 | 0.62 ± 0.0734 fold-change vs cycle 0
5 | AGCCTA | 0.614 ± 0.0322 fold-change vs cycle 0 | 0.728 ± 0.0355 fold-change vs cycle 0 | 0.832 ± 0.0333 fold-change vs cycle 0
6 | GGATGA | 0.897 ± 0.0305 fold-change vs cycle 0 | 1.01 ± 0.0334 fold-change vs cycle 0 | 1.02 ± 0.0224 fold-change vs cycle 0
7 | TCGGAA | 0.681 ± 0.041 fold-change vs cycle 0 | 0.761 ± 0.0268 fold-change vs cycle 0 | 0.862 ± 0.0635 fold-change vs cycle 0
8 | GTCACA | 0.677 ± 0.0487 fold-change vs cycle 0 | 0.804 ± 0.0553 fold-change vs cycle 0 | 0.861 ± 0.0406 fold-change vs cycle 0
9 | GAACCC | 0.462 ± 0.0176 fold-change vs cycle 0 | 0.565 ± 0.0113 fold-change vs cycle 0 | 0.668 ± 0.0409 fold-change vs cycle 0
10 | AATTGC | 0.939 ± 0.042 fold-change vs cycle 0 | 0.962 ± 0.0218 fold-change vs cycle 0 | 1.04 ± 0.0209 fold-change vs cycle 0
11 | ACACGG | 0.354 ± 0.0115 fold-change vs cycle 0 | 0.455 ± 0.00764 fold-change vs cycle 0 | 0.548 ± 0.0679 fold-change vs cycle 0
12 | AGTCAA | 1.21 ± 0.0262 fold-change vs cycle 0 | 1.409 ± 0.0091 fold-change vs cycle 0 | 1.34 ± 0.0532 fold-change vs cycle 0
13 | CGTTTA | 1.06 ± 0.0285 fold-change vs cycle 0 | 1.15 ± 0.0184 fold-change vs cycle 0 | 1.12 ± 0.0221 fold-change vs cycle 0
14 | AAATCT | 1.82 ± 0.0976 fold-change vs cycle 0 | 1.85 ± 0.0812 fold-change vs cycle 0 | 1.72 ± 0.124 fold-change vs cycle 0
15 | ACATAT | 2.28 ± 0.213 fold-change vs cycle 0 | 1.97 ± 0.122 fold-change vs cycle 0 | 1.75 ± 0.16 fold-change vs cycle 0
16 | ATAGTG | 1.28 ± 0.0269 fold-change vs cycle 0 | 1.33 ± 0.0375 fold-change vs cycle 0 | 1.31 ± 0.0797 fold-change vs cycle 0
17 | ACTCGG | 0.394 ± 0.0337 fold-change vs cycle 0 | 0.467 ± 0.0183 fold-change vs cycle 0 | 0.588 ± 0.0373 fold-change vs cycle 0
18 | ACGGAA | 0.706 ± 0.0319 fold-change vs cycle 0 | 0.803 ± 0.0284 fold-change vs cycle 0 | 0.868 ± 0.0441 fold-change vs cycle 0
19 | AATATA | 4.74 ± 0.532 fold-change vs cycle 0 | 2.49 ± 0.212 fold-change vs cycle 0 | 2.16 ± 0.28 fold-change vs cycle 0
20 | CTTACC | 0.909 ± 0.0427 fold-change vs cycle 0 | 1.06 ± 0.0534 fold-change vs cycle 0 | 1.02 ± 0.0246 fold-change vs cycle 0

Row | Sequence | binding signal (SALL4 ZFC4 WT (HT-SELEX)) | binding signal [1] | binding signal [2]
21 | AGGAAT | 1.52 ± 0.0788 fold-change vs cycle 0 | 1.63 ± 0.0707 fold-change vs cycle 0 | 1.49 ± 0.113 fold-change vs cycle 0
22 | GATAAC | 1.49 ± 0.117 fold-change vs cycle 0 | 1.52 ± 0.136 fold-change vs cycle 0 | 1.44 ± 0.166 fold-change vs cycle 0
23 | CGTAGA | 0.623 ± 0.00876 fold-change vs cycle 0 | 0.7054 ± 0.00296 fold-change vs cycle 0 | 0.786 ± 0.024 fold-change vs cycle 0
24 | CATCCG | 0.395 ± 0.00447 fold-change vs cycle 0 | 0.448 ± 0.0185 fold-change vs cycle 0 | 0.567 ± 0.0534 fold-change vs cycle 0
25 | TCTAAA | 1.79 ± 0.0986 fold-change vs cycle 0 | 1.85 ± 0.144 fold-change vs cycle 0 | 1.67 ± 0.161 fold-change vs cycle 0
26 | ATTAAT | 6.27 ± 0.662 fold-change vs cycle 0 | 2.77 ± 0.256 fold-change vs cycle 0 | 2.34 ± 0.327 fold-change vs cycle 0
27 | GAACAC | 0.766 ± 0.0374 fold-change vs cycle 0 | 0.901 ± 0.0255 fold-change vs cycle 0 | 0.932 ± 0.0461 fold-change vs cycle 0
28 | AGTTAG | 1.428 ± 0.0117 fold-change vs cycle 0 | 1.56 ± 0.0647 fold-change vs cycle 0 | 1.46 ± 0.0871 fold-change vs cycle 0
29 | AGTAAA | 1.96 ± 0.143 fold-change vs cycle 0 | 2.08 ± 0.144 fold-change vs cycle 0 | 1.78 ± 0.193 fold-change vs cycle 0
30 | ACACAG | 0.726 ± 0.03 fold-change vs cycle 0 | 0.835 ± 0.00993 fold-change vs cycle 0 | 0.877 ± 0.04 fold-change vs cycle 0
31 | CACAAC | 0.647 ± 0.0332 fold-change vs cycle 0 | 0.72 ± 0.018 fold-change vs cycle 0 | 0.828 ± 0.0337 fold-change vs cycle 0
32 | CTATAG | 1.37 ± 0.136 fold-change vs cycle 0 | 1.45 ± 0.0344 fold-change vs cycle 0 | 1.35 ± 0.128 fold-change vs cycle 0
33 | AACTGG | 0.7531 ± 0.00684 fold-change vs cycle 0 | 0.889 ± 0.0264 fold-change vs cycle 0 | 0.904 ± 0.0346 fold-change vs cycle 0
34 | ATTTCA | 2.56 ± 0.117 fold-change vs cycle 0 | 1.87 ± 0.0758 fold-change vs cycle 0 | 1.7 ± 0.117 fold-change vs cycle 0
35 | GGAGGA | 0.577 ± 0.0578 fold-change vs cycle 0 | 0.669 ± 0.0435 fold-change vs cycle 0 | 0.733 ± 0.0247 fold-change vs cycle 0
36 | CGGGAA | 0.362 ± 0.00736 fold-change vs cycle 0 | 0.417 ± 0.0262 fold-change vs cycle 0 | 0.499 ± 0.0534 fold-change vs cycle 0
37 | TCCACA | 0.698 ± 0.0439 fold-change vs cycle 0 | 0.806 ± 0.0256 fold-change vs cycle 0 | 0.842 ± 0.0543 fold-change vs cycle 0
38 | AGGCAA | 0.538 ± 0.0205 fold-change vs cycle 0 | 0.6566 ± 0.00197 fold-change vs cycle 0 | 0.754 ± 0.0411 fold-change vs cycle 0
39 | CCCTTC | 0.486 ± 0.0255 fold-change vs cycle 0 | 0.614 ± 0.0191 fold-change vs cycle 0 | 0.653 ± 0.0312 fold-change vs cycle 0
40 | CCCTCA | 0.502 ± 0.0184 fold-change vs cycle 0 | 0.579 ± 0.0163 fold-change vs cycle 0 | 0.665 ± 0.0275 fold-change vs cycle 0

Row | Sequence | binding signal (SALL4 ZFC4 WT (HT-SELEX)) | binding signal [1] | binding signal [2]
41 | ATACGC | 0.486 ± 0.0113 fold-change vs cycle 0 | 0.531 ± 0.0184 fold-change vs cycle 0 | 0.66 ± 0.0195 fold-change vs cycle 0
42 | AAAGAC | 1.11 ± 0.0498 fold-change vs cycle 0 | 1.29 ± 0.0526 fold-change vs cycle 0 | 1.26 ± 0.0352 fold-change vs cycle 0
43 | CCGTCA | 0.358 ± 0.0271 fold-change vs cycle 0 | 0.431 ± 0.0281 fold-change vs cycle 0 | 0.531 ± 0.0693 fold-change vs cycle 0
44 | CATCAG | 0.861 ± 0.0198 fold-change vs cycle 0 | 0.967 ± 0.0193 fold-change vs cycle 0 | 0.996 ± 0.0231 fold-change vs cycle 0
45 | AACTGT | 1.31 ± 0.0453 fold-change vs cycle 0 | 1.39 ± 0.0174 fold-change vs cycle 0 | 1.34 ± 0.0563 fold-change vs cycle 0
46 | ACTTGC | 0.656 ± 0.0276 fold-change vs cycle 0 | 0.723 ± 0.0488 fold-change vs cycle 0 | 0.815 ± 0.0179 fold-change vs cycle 0
47 | TGTCAA | 1.12 ± 0.0378 fold-change vs cycle 0 | 1.266 ± 0.01 fold-change vs cycle 0 | 1.26 ± 0.0283 fold-change vs cycle 0
48 | AATAAC | 2.58 ± 0.181 fold-change vs cycle 0 | 2.03 ± 0.114 fold-change vs cycle 0 | 1.79 ± 0.168 fold-change vs cycle 0
49 | AGCACT | 0.65 ± 0.0278 fold-change vs cycle 0 | 0.746 ± 0.0409 fold-change vs cycle 0 | 0.859 ± 0.0159 fold-change vs cycle 0
50 | ACGATG | 0.719 ± 0.0288 fold-change vs cycle 0 | 0.794 ± 0.00845 fold-change vs cycle 0 | 0.87 ± 0.00912 fold-change vs cycle 0
51 | CGAGAA | 0.725 ± 0.0428 fold-change vs cycle 0 | 0.818 ± 0.0294 fold-change vs cycle 0 | 0.857 ± 0.0383 fold-change vs cycle 0
52 | GTTGCA | 0.582 ± 0.0571 fold-change vs cycle 0 | 0.661 ± 0.0273 fold-change vs cycle 0 | 0.75 ± 0.0252 fold-change vs cycle 0
53 | CTATGC | 0.624 ± 0.0148 fold-change vs cycle 0 | 0.702 ± 0.0118 fold-change vs cycle 0 | 0.796 ± 0.0538 fold-change vs cycle 0
54 | GTGGAA | 0.745 ± 0.0414 fold-change vs cycle 0 | 0.83 ± 0.0233 fold-change vs cycle 0 | 0.871 ± 0.012 fold-change vs cycle 0
55 | AGTGGA | 0.862 ± 0.03 fold-change vs cycle 0 | 0.954 ± 0.0352 fold-change vs cycle 0 | 0.964 ± 0.0435 fold-change vs cycle 0
56 | AAATCA | 1.98 ± 0.081 fold-change vs cycle 0 | 1.8 ± 0.0687 fold-change vs cycle 0 | 1.7 ± 0.128 fold-change vs cycle 0
57 | ATGGGA | 0.904 ± 0.0547 fold-change vs cycle 0 | 0.99 ± 0.053 fold-change vs cycle 0 | 0.966 ± 0.0349 fold-change vs cycle 0
58 | TACGCA | 0.51 ± 0.0296 fold-change vs cycle 0 | 0.54 ± 0.0242 fold-change vs cycle 0 | 0.668 ± 0.0555 fold-change vs cycle 0
59 | GGGAAC | 0.517 ± 0.0146 fold-change vs cycle 0 | 0.591 ± 0.0347 fold-change vs cycle 0 | 0.653 ± 0.041 fold-change vs cycle 0
60 | ACCGTC | 0.344 ± 0.0295 fold-change vs cycle 0 | 0.418 ± 0.0372 fold-change vs cycle 0 | 0.528 ± 0.0646 fold-change vs cycle 0

From paper PMC9838217, “Structure of SALL4 zinc finger domain reveals link between AT-rich DNA binding and Okihiro syndrome”
